# Tb PGK inh – blocks T. brucei phosphoglycerate kinase; Potency, µM (doses to about 57.5 µM), actives largely listed as inhibitors; P07378; 380,000 tested, 0.043% active; PGK/GAPDH coupled, Kinase-Glo luminescence, 60 min; note: nearly all actives have a fitted effect of over 60% in size
#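 Luminescent ATP detection (Kinase-Glo Plus) follows a 60-minute room-temperature incubation, with wells lacking PGK as controls. Buffer: 100 mM TEA (pH 7.6), 5 mM MgCl2, 0.01% Tween-20. Coupling enzyme GAPDH (100 nM final) supplies unstable 1,3-BPG in-well.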
# RECQ1 inh-1 – blocks DNA unwinding by human RECQ1. Potency, µM (top dose mostly 57.3 µM), usual class: inhibitors. AID 2549. 240,000 tested, 0.54% active. RECQ1 DNA unwinding, red fluorescence kinetic read; note: nearly all actives have a fitted effect of over 30% in size
#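 RECQ1T1 50 nM; forked duplex (20 bp + 30-nt ss tails) 200 nM, ATP 2 mM final; pH 8.0, 2 mM MgCl2, 2.5 ug/ml poly(dI-dC); 15 min compound preincubation; discontinuous kinetic read over 2 h at RT.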
# FEN1 inh – human FEN1 inhibition; P39748; Recombinant FEN1 flap cleavage, fluorescence, 15 min; Potency, µM (titrated, usually from 114 µM), most hits filed as inhibitors; 390,000 tested, 0.35% active; note: nearly all actives have a fitted effect of over 65% in size
# Target sequence (P39748 whole entry, looked up): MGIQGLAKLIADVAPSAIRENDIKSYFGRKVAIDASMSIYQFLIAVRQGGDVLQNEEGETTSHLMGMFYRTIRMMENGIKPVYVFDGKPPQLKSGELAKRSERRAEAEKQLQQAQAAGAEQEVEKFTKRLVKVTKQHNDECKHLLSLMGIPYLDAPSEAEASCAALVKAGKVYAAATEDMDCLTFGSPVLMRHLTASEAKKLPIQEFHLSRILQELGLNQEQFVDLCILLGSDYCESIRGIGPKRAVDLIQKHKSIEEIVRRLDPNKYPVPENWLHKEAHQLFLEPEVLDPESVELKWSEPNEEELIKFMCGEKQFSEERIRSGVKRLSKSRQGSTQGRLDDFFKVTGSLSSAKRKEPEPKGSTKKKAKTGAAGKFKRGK
#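 Quantitative HTS format: each compound was titrated, incubated with 10 nM nuclease for 15 min at room temperature, then challenged with flap substrate at 50 nM final. Signal change over 15 min gave concentration–effect curves.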
# BLM inh-1 – inhibitors of human Bloom syndrome helicase BLM | recombinant BLM DNA unwinding, fluorescence dequenching | Potency, µM (titrated, usually from 56.1 µM), actives largely listed as inhibitors | 350,000 tested, 0.2% active | P54132; note: nearly all actives have a fitted effect of over 35% in size
# GLS inh – blocks human kidney-isoform glutaminase activity. O94925. GLS enzymatic activity, qHTS titration. Potency, µM (series often up to 45.5 µM), most hits filed as inhibitors. 410,000 tested, 0.21% active
#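 Glutamate formation by hKGA was monitored fluorometrically using coupled glutamate oxidase, HRP and Amplex Red. Substrate was added as 1 mM L-glutamine solution; incubation was 30 min at RT after an initial read.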
# APEX1 inh – APE1 (human) endonuclease inhibition | recombinant APE1, TAMRA/BHQ-2 abasic DNA cleavage fluorescence | Potency, µM (highest dose often 65.8 µM), actives largely listed as inhibitors | 350,000 tested, 0.35% active; note: nearly all actives have a fitted effect of over 55% in size
#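 Readout is kinetic fluorescence (ex 525, em 598 nm) from cleavage of 50 nM TAMRA/BHQ-2 THF abasic duplex by 0.75 nM APE1, compound added 15 min beforehand at RT.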
# BLM inh-2 – confirmation of inhibitors of human Bloom syndrome helicase BLM; shares compounds with BLM inh-1; BLM DNA unwinding, fluorescence quenching, biochemical; Potency, µM, usual class: inhibitors; 220 tested, 40% active;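 note: strand separation dequenches TAMRA so unwinding raises red fluorescence; series mostly up to about 69 µM; nearly all actives have a fitted effect of over 45% in size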
# RECQ1 inh conf – confirmation of human RECQ1 helicase inhibitors. shares compounds with RECQ1 inh-1. RECQ1 helicase DNA unwinding, fluorescence. Potency, µM (titrated, usually from 229 µM), actives largely listed as inhibitors. 610 tested, 28% active. AID 2708; note: nearly all actives have a fitted effect of over 45% in size
# ADP FP counter – displaces ADP in a fluorescence polarization counter-screen for RECQ1 hits | 530 tested, 27% active | shares compounds with RECQ1 inh-1 | Potency, µM (doses to about 228 µM), most hits filed as inhibitors | ADP fluorescence polarization displacement counterscreen; note: nearly all actives have a fitted effect of over 45% in size
# RECQ1 inh-2 – confirmation of human RECQ1 helicase inhibitors; 1,100 tested, 15% active; recombinant RECQ1 DNA unwinding, red fluorescence; AID 504841; Potency, µM (highest dose often 119 µM), hits mostly inhibitors; shares compounds with RECQ1 inh-1; note: nearly all actives have a fitted effect of over 50% in size
# Hits are given with their value; . = inactive; ? = inconclusive; / = no result shown; ! = not confirmed by another sample. The list is not random: actives were taken first. Their share in the collection is about 0.86%. Calls come from the whole dose curve; as a rule, active = well fitted curve in the direction sought with a large enough effect; inconclusive = small, poorly fitted or top-dose-only effect, or another doubt; inactive = no such curve, though single readings can be large; an effect the other way counts as inactive or inconclusive.
SMILES,Tb PGK inh,RECQ1 inh-1,FEN1 inh,BLM inh-1,GLS inh,APEX1 inh,RECQ1 inh-2,others
CCCCC(=O)Cl,/,.,/,/,/,.,/,
O=C(O)c1ccccc1-c1nc2ccccc2n1-c1ccccc1,.,11µM,.,.,.,.,1.8µM,RECQ1 inh conf=40µM
ClCC(Cl)CCl,/,.,/,/,/,.,/,
N#C/C(=C\c1ccc(O)c(O)c1)C(=O)NCCCNC(=O)/C(C#N)=C/c1ccc(O)c(O)c1,/,0.45µM,/,/,/,0.63µM,/,BLM inh-2=27µM;RECQ1 inh conf=0.51µM
COC[C@H]1OC(=O)c2coc3c2[C@@]1(C)C1=C(C3=O)[C@@H]2CCC(=O)[C@@]2(C)C[C@H]1OC(C)=O,.,35µM,.,/,.,.,.,
CC(O)CN1CCN(CC(=O)[O-])CCN(CC(=O)[O-])CCN(CC(=O)[O-])CC1.[Gd+3] (centres undefined),/,/,/,/,.,/,/,
CCOc1ccc(-c2nc3ccc(-c4nc5ccc(N6CCN(C)CC6)cc5[nH]4)cc3[nH]2)cc1,/,13µM,/,?,/,.,5.6µM!,
O=c1[nH]c(=S)n(CCC2=CCCCC2)c(O)c1C=NCCCn1ccnc1,.,?,.,.,.,.,.,
O=[N+]([O-])C(Br)Br,/,.,/,/,/,.,/,
O=c1c2ccccc2nc(-c2ccccc2F)n1-c1ccccc1,.,/,.,.,.,.,/,
CC(C)CNC(=O)c1c(N)n(Cc2ccc3c(c2)OCO3)c2nc3ccccc3nc12,.,.,.,10µM,.,.,/,BLM inh-2=.
O=C1C(=O)c2cccc3cccc1c23,.,.,.,.,.,.,/,
C[C@]12CC[C@@H]3c4ccc(OC(=O)N(CCCl)CCCl)cc4CC[C@H]3[C@@H]1CC[C@@H]2O,/,/,/,14µM,?,/,/,BLM inh-2=30µM;RECQ1 inh conf=?
CC(C)Br,/,.,/,/,/,.,/,
CC(C)CON=O,/,.,/,/,/,.,/,
C=C(C)[C@H]1CC[C@]2(C(=O)O)CC[C@]3(C)[C@@H](CC[C@H]4[C@@]5(C)CC[C@@H](O)C(C)(C)[C@@H]5CC[C@@]43C)[C@H]12,/,.,/,.,/,.,/,
COc1cccc(CNC(=O)CSc2ccc(-c3ccco3)nn2)c1,.,?,.,.,.,?,.,
O=C(O)c1ccc(-c2ccc3cc(C45CC6CC(CC(C6)C4)C5)c(O)cc3c2)cc1,/,20µM,/,.,/,.,?,RECQ1 inh conf=100µM;ADP FP counter=112µM
CNc1ccc2oc(C[C@H]3O[C@@]4(CC[C@H]3C)O[C@H]([C@H](C)C(=O)c3ccc[nH]3)[C@H](C)C[C@H]4C)nc2c1C(=O)O,.,?,?,.,.,.,.,
Cc1ccc2nc(N3CCN(C)CC3)[nH]c2c1,.,.,.,.,.,.,/,
O=C1C(=O)c2ccccc2-c2ccccc21,?,?,.,20µM,.,?,10µM,
CNc1ccc2oc(C[C@@H]3OC4(CC[C@@H]3C)O[C@H]([C@@H](C)C(=O)c3ccc[nH]3)[C@H](C)C[C@H]4C)nc2c1C(=O)O (some centres undefined),/,?,/,/,/,?,.,
ClC(Cl)Br,/,.,/,/,/,.,/,
Cc1ccc(-c2cc(-c3ccc(C)cc3)[n+](-c3ccc(C(=O)O)cc3)c(-c3ccc(C)cc3)c2)cc1,.,/,.,/,.,.,/,
CCOC(=O)c1c(/N=C/c2c(O)n(-c3ccccc3F)c(=S)[nH]c2=O)sc2c1CCCC2,.,.,.,.,.,.,/,
ClCCCCl,/,.,/,/,/,.,/,
N#CC(C#N)=Cc1ccc([N+](=O)[O-])c(O)c1,/,?,/,.,/,.,/,

# Screens: PubChem BioAssay, National Center for Advancing Translational Sciences (NCATS)
